Measured values as given in PubChem BioAssay AID1159580 (chemical genetic matrix, 2015).
Several values for one entry are separate records, joined by “and”; a condition that tells them apart may be missing. Equal entries are not always repeated. About 2,000 (36%) of roughly 5,500 compounds were called active. About 18% were inconclusive and are not listed. Cut-off read from the data, not from the text of the source: active = normalized growth mostly below about 0.91 (no sharp cut-off); inconclusive = no clear call, values can overlap the other calls; inactive = mostly above about 0.92. Some of the results follow.

Test: chemical genetic growth profiling, strain panel (AID 1159580);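 note: tested at 20 µM; growth read once vehicle control cultures reached saturation at 30 °C; 1 = growth at the plate median or of vehicle wells; lower values mean less growth of the strain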
Settings: growth OD

Measured: normalized growth

CCN(CC)CCNC(=O)c1cc(S(C)(=O)=O)ccc1OC
inactive: S. cerevisiae deletion strains, locus YJR066W, strain TOR1, hits give low values 0.947 | S. cerevisiae deletion strains, locus YJR075W, strain HOC1, hits give low values 1.03 and 0.995 | S. cerevisiae deletion strains, locus YKL009W, strain mrt4, hits give low values 1.02 | S. cerevisiae deletion strains, locus YKL068W, hits give low values 1.01 | S. cerevisiae deletion strains, locus YKL085W, strain MDH1 (second series), hits give low values 1.02 | S. cerevisiae deletion strains, locus YKL085W, strain MDH1, hits give low values 1.02 | S. cerevisiae deletion strains, locus YKL160W, strain elf1, hits give low values 0.944 | S. cerevisiae deletion strains, locus YKL190W, strain CNB1, hits give low values 1.01 | S. cerevisiae deletion strains, locus YKR001C, strain vps1, hits give low values 1.01 | S. cerevisiae deletion strains, locus YKR026C, strain gcn3, hits give low values 0.979 | S. cerevisiae deletion strains, locus YKR091W, strain srl3, hits give low values 0.962 | S. cerevisiae deletion strains, locus YLL001W, strain dnm1, hits give low values 0.94 | S. cerevisiae deletion strains, locus YLL026W, hits give low values 0.975 | S. cerevisiae deletion strains, locus YLL041C, strain sdh2, hits give low values 0.972 | S. cerevisiae deletion strains, locus YLR027C, strain aat2, hits give low values 0.963 | S. cerevisiae deletion strains, locus YLR039C, strain RIC1, hits give low values 1.03 | S. cerevisiae deletion strains, locus YLR058C, strain SHM2, hits give low values 1.01 | S. cerevisiae deletion strains, locus YLR102C, strain apc9, hits give low values 1.01 | S. cerevisiae deletion strains, locus YLR113W, strain HOG1, hits give low values 0.984 | S. cerevisiae deletion strains, locus YLR221C, strain rsa3, hits give low values 0.948 | S. cerevisiae deletion strains, locus YLR258W, strain gsy2, hits give low values 0.981 | S. cerevisiae deletion strains, locus YLR262C, strain YPT6 (second series), hits give low values 0.976 | S. cerevisiae deletion strains, locus YLR262C, strain YPT6, hits give low values 1.06 | S. cerevisiae deletion strains, locus YLR268W, strain sec22, hits give low values 1.02 | S. cerevisiae deletion strains, locus YLR320W, strain mms22, hits give low values 0.941 | S. cerevisiae deletion strains, locus YLR330W, strain CHS5, hits give low values 1.01 | S. cerevisiae deletion strains, locus YLR342W, strain FKS1 (second series), hits give low values 1.02 | S. cerevisiae deletion strains, locus YLR342W, strain FKS1, hits give low values 0.963 | S. cerevisiae deletion strains, locus YLR357W, strain rsc2, hits give low values 0.927 | S. cerevisiae deletion strains, locus YLR370C, strain arc18, hits give low values 0.969 | S. cerevisiae deletion strains, locus YLR371W, strain rom2, hits give low values 1.01 | S. cerevisiae deletion strains, locus YLR384C, strain iki3, hits give low values 0.971 | S. cerevisiae deletion strains, locus YLR418C, strain cdc73, hits give low values 1.04 | S. cerevisiae deletion strains, locus YML016C, strain PPZ1, hits give low values 1.01 | S. cerevisiae deletion strains, locus YML032C, strain rad52, hits give low values 1.01 | S. cerevisiae deletion strains, locus YML120C, strain ndi1, hits give low values 0.944 | S. cerevisiae deletion strains, locus YML124C, strain tub3, hits give low values 1.01 | S. cerevisiae deletion strains, locus YMR058W, strain fet3, hits give low values 0.969 | S. cerevisiae deletion strains, locus YMR078C, strain ctf18, hits give low values 1.01 | S. cerevisiae deletion strains, locus YMR125W, strain sto1, hits give low values 0.963 | S. cerevisiae deletion strains, locus YMR129W, hits give low values 0.974 | S. cerevisiae deletion strains, locus YMR205C, strain PFK2, hits give low values 0.941 | S. cerevisiae deletion strains, locus YMR223W, strain ubp8, hits give low values 1.03 | S. cerevisiae deletion strains, locus YMR231W, strain pep5, hits give low values 0.973 | S. cerevisiae deletion strains, locus YMR263W, strain SAP30, hits give low values 1 | S. cerevisiae deletion strains, locus YMR307W, strain GAS1, hits give low values 1.06 and 0.987 | S. cerevisiae deletion strains, locus YNL067W, strain RPL9B, hits give low values 1 | S. cerevisiae deletion strains, locus YNL071W, strain lat1, hits give low values 0.975 | S. cerevisiae deletion strains, locus YNL128W, strain TEP1, hits give low values 1.02 | S. cerevisiae deletion strains, locus YNL153C, strain GIM3, hits give low values 1.02 | S. cerevisiae deletion strains, locus YNL175C, strain NOP13, hits give low values 1.01 | S. cerevisiae deletion strains, locus YNL183C, strain NPR1, hits give low values 0.921 | S. cerevisiae deletion strains, locus YNL197C, strain WHI3, hits give low values 1.03 | S. cerevisiae deletion strains, locus YNL209W, strain ssb2, hits give low values 0.972 | S. cerevisiae deletion strains, locus YNL224C, strain SQS1, hits give low values 1 | S. cerevisiae deletion strains, locus YNL233W, strain BNI4, hits give low values 1 | S. cerevisiae deletion strains, locus YNL248C, strain rpa49, hits give low values 0.971 | S. cerevisiae deletion strains, locus YNL250W, strain rad50, hits give low values 1.04 | S. cerevisiae deletion strains, locus YNL271C, strain bni1, hits give low values 1 | S. cerevisiae deletion strains, locus YNL298W, strain CLA4, hits give low values 1.01 | S. cerevisiae deletion strains, locus YNL307C, strain MCK1, hits give low values 1.02 | S. cerevisiae deletion strains, locus YNL322C, strain KRE1 (second series), hits give low values 0.956 | S. cerevisiae deletion strains, locus YNL322C, strain KRE1, hits give low values 0.961 | S. cerevisiae deletion strains, locus YNR049C, strain mso1, hits give low values 0.96 | S. cerevisiae deletion strains, locus YNR052C, strain pop2, hits give low values 1.01 | S. cerevisiae deletion strains, locus YOL006C, strain TOP1, hits give low values 1.01 | S. cerevisiae deletion strains, locus YOL012C, strain htz1 0.994 | S. cerevisiae deletion strains, locus YOL147C, strain pex11, hits give low values 1.01 | S. cerevisiae deletion strains, locus YOR001W, strain rrp6, hits give low values 0.968 | S. cerevisiae deletion strains, locus YOR061W, strain CKA2, hits give low values 1.01 | S. cerevisiae deletion strains, locus YOR069W, strain VPS5, hits give low values 1.01 | S. cerevisiae deletion strains, locus YOR070C, strain gyp1, hits give low values 0.98 | S. cerevisiae deletion strains, locus YOR080W, strain dia2, hits give low values 0.959 | S. cerevisiae deletion strains, locus YOR083W, strain WHI5 (second series), hits give low values 1 | S. cerevisiae deletion strains, locus YOR083W, strain WHI5, hits give low values 0.94 | S. cerevisiae deletion strains, locus YOR106W, strain vam3, hits give low values 0.939 | S. cerevisiae deletion strains, locus YOR136W, strain idh2, hits give low values 1.01 | S. cerevisiae deletion strains, locus YOR144C, strain elg1, hits give low values 1.01 | S. cerevisiae deletion strains, locus YOR184W, strain ser1, hits give low values 1.01 | S. cerevisiae deletion strains, locus YOR231W, strain MKK1, hits give low values 0.978 | S. cerevisiae deletion strains, locus YOR265W, strain rbl2, hits give low values 0.979 | S. cerevisiae deletion strains, locus YOR270C, strain vph1, hits give low values 0.933 | S. cerevisiae deletion strains, locus YOR290C, strain snf2, hits give low values 0.928 | S. cerevisiae deletion strains, locus YOR316C, strain cot1, hits give low values 1.01 | S. cerevisiae deletion strains, locus YPL051W, strain arl3, hits give low values 1 | S. cerevisiae deletion strains, locus YPL055C, strain LGE1, hits give low values 0.983 and 0.98 | S. cerevisiae deletion strains, locus YPL078C, strain atp4, hits give low values 0.962 | S. cerevisiae deletion strains, locus YPL106C, strain sse1, hits give low values 0.931 | S. cerevisiae deletion strains, locus YPL240C, strain hsp82, hits give low values 0.988 | S. cerevisiae deletion strains, locus YPL256C, strain CLN2, hits give low values 0.981 | S. cerevisiae deletion strains, locus YPR119W, strain clb2, hits give low values 1 | S. cerevisiae deletion strains, locus YPR141C, strain kar3, hits give low values 1.01 | S. cerevisiae deletion strains, locus YPR163C, strain tif3, hits give low values 1.01 | S. cerevisiae deletion strains, locus YPR167C, strain met16, hits give low values 1.01 | S. cerevisiae deletion strains, strain wtn01, hits give low values 1.01 | S. cerevisiae strains, strain wild type, hits give low values 1.01
